Reference: PubChem BioAssay AID651820 (National Center for Advancing Translational Sciences (NCATS), 2012)
Where “and” joins values, the source holds several entries; their conditions need not be identical. Equal values may be shown once. The campaign covered roughly 340,000 compounds. About 12,000 (3.5%) were called active. Where a call stands in place of a potency, no number is given. Another 18% or so got no clear call; they are omitted. The call rests on the fitted dose curve; in most records, active means well fitted inhibition curve with a large enough effect; inconclusive means small, poorly fitted or top-dose-only effect, or another doubt; inactive means no such curve, though single readings can be large or run the other way. Many of the other results were omitted from the sample, so actives are more common in it than they were. A structure can be active in one record and inactive in another.

assay: qHTS Assay for Inhibitors of Hepatitis C Virus (HCV); details: Huh7.5.1 HCVcc-Cre infection, luciferase reporter, 44 h; series mostly up to 41.8 µM
Procedure, shortened: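 Whole-lifecycle infectious HCVcc-Cre system; cells 1,000/well, compound then virus (~0.5 moi) added 4 h after plating, 44 h culture. Luciferase read 15 sec following 15 min substrate incubation, room temp.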
Potency means the concentration at half of the fitted maximal effect.

Structure (SMILES) | Potency | activity change, negative = inhibition
O=c1c2ccccc2nc2n1C(CSCc1ccccc1)CS2 (stereo not drawn) | 14.1 µM (active) | –
O=C(COC(=O)Cc1ccccc1F)NCCc1ccccc1 | inactive | –
CCOc1ccc(CCNC(=O)COC(=O)C2CCN(S(=O)(=O)c3ccccc3)CC2)cc1OCC | inactive | –
CC(=O)c1ccc(S(=O)(=O)Nc2ccc(-c3ccc4nncn4n3)cc2)cc1 | inactive | –
Oc1c(Cl)cc(Cl)c(Cl)c1Cc1c(O)c(Cl)cc(Cl)c1Cl | 8.91 µM (active) | -0.125% [at 8.37 µM] (inactive)
Cn1nnnc1SCC(=O)Nc1sccc1C(N)=O | inactive | –
Cc1ccc(NC(=O)CN(C)C(=O)c2ccc(Cl)c(S(=O)(=O)NCc3ccco3)c2)cc1 | inactive | –
CCOc1ccc(NC(=O)COC(=O)C2CCC(=O)N2)c([N+](=O)[O-])c1 (stereo not drawn) | inactive | –
Cc1cccc(C)c1OC(=O)CSc1nnc(-c2ccccc2)o1 | inactive | –
O=[N+]([O-])c1cc2ccccc2nc1-c1ccccc1 | inactive | –
CN(CC(=O)Nc1ccc(N2CCOCC2)cc1)CC(=O)Nc1ccccc1[N+](=O)[O-] | inactive | –
Cc1c(O)c(C)c2c(c1O)C(=O)C[C@@H](c1ccccc1)O2 | inactive | –
CCCCNCCS(=O)(=O)NCc1ccccc1 | inactive | –
COc1cc(C(=S)NCc2ccccc2)cc(Br)c1O | inactive | –
CCOC(=O)C(=O)Nc1nc(-c2ccccc2)c(CC)s1 | inactive | –
Cc1cc(C)c(C)c(S(=O)(=O)N2CCN(C(=O)c3ccc4c(=O)n5c(nc4c3)CCC5)CC2)c1C | inactive | –
COc1cc(C(=O)NCc2nnc(SCC(=O)c3ccc(Cl)cc3)o2)cc(OC)c1OC | inactive | –
COC(C[C@@H]1O[C@@H]1C(=O)[C@H](C)OCc1ccccc1)OC | inactive | –
CN(Cc1ccccn1)Cc1nc(-c2ccc(Cl)cc2)no1 | inactive | –
COc1cc(OC)c(C(=O)NCc2ccc3c(c2)OCO3)cc1OC | inactive | –
CCNC(=O)N(CC)C[C@H]1N[C@@](CC)(C(=O)OC)[C@H]2C(=O)N(Cc3ccccc3)C(=O)[C@@H]12 | – | 23% [at 8.37 µM] (inactive)
O=C(Nc1ccccn1)C1CCN(S(=O)(=O)c2ccccc2)CC1 | inactive | –
Cc1cccc(NC(=O)c2ccc(COc3ccccc3[N+](=O)[O-])o2)n1 | 25.1 µM (active) | –
CC(=O)c1cc(CN2CCC(C(=O)Nc3cccc(-c4cscn4)c3)CC2)cs1 | 10 µM (active) | –
O=C(/C=C/c1ccco1)Nc1cccc(-c2nc3ccccc3[nH]2)c1 | inactive | –

Structure (SMILES) | Potency | activity change, negative = inhibition
CCOc1cccc2cc(C(=O)OCC(=O)Nc3c(C)cccc3CC)c(=O)oc12 | inactive | –
CCn1cc(/C=C2/SC(=S)NC2=O)c(C)n1 | inactive | –
CC1=NNC(=O)C1Cc1c(Cl)cccc1Cl (stereo not drawn) | inactive | –
CC(=O)N1c2ccc(S(=O)(=O)N3CCC(C(=O)NC4CCCCC4C)CC3)cc2CC1C (stereo not drawn) | inactive | –
COc1ccccc1C(=O)Nc1ccc(Nc2ccccc2)cc1 | inactive | –
Clc1cccc(Cl)c1OCCOCCNCc1ccccc1 | inactive | –
CCOc1ccccc1/C=N/Nc1nc2ccccc2o1 | 12.6 µM (active) | –
O=C(Nc1nnc(-c2ccccc2)o1)c1cc(-c2cccs2)nc2ccccc12 | inactive | –
CC(Oc1ccc(Br)cc1)C(=O)NC1CCCCCC1 (stereo not drawn) | inactive | –
CCOC(=O)CC1(NC(=O)c2cc(COc3cncc(Cl)c3)on2)CCCCC1 | 10 µM (active) | –
C[C@H](CO)N1C[C@H](C)[C@@H](CN(C)S(=O)(=O)c2ccc(F)cc2)Oc2ccc(NC(=O)CCC(F)(F)F)cc2C1=O | inactive | –
COc1ccc(-c2nnc(SC(C)C(=O)NC3CC3)o2)cc1 (stereo not drawn) | inactive | –
Cn1c(=O)cc(SCC(=O)N2CCN(C(=O)c3ccco3)CC2)c2ccccc21 | inactive | –
CS(=O)(=O)c1sc2nc(-c3ccccc3)cc(-c3ccccc3)c2c1N | inactive | –
O=C(Cc1ccccc1)NNC(=O)C1CCN(c2ncccn2)CC1 | inactive | –
O=C(CN1CCOCC1)Nc1cc(Cl)ccc1Cl | inactive | –
COc1cc2nc(Cl)nc(NCCO)c2cc1OC | inactive | –
CCOC(=O)C(C)N(c1ccccc1Cl)S(C)(=O)=O (stereo not drawn) | inactive | –
Cc1ccccc1NC(=O)Cc1nc(COC(=O)c2ccc(C(F)(F)F)cc2)cs1 | inactive | –
Cc1cc2nc(C(F)(F)F)cc(-c3cccs3)n2n1 | inactive | –
O=C(CSC1=NS(=O)(=O)c2cc(F)ccc2N1)Nc1ccccc1F | inactive | –
OCC1(CCc2ccccc2)CCN(Cc2ccc3nsnc3c2)CC1 | inactive | –
COc1ccc2c(CC(=O)NNC(=O)c3ccccc3F)coc2c1 | inactive | –
CCCn1c(=O)c(-c2ccccc2)c(O)c2ccccc21 | inactive | –
CCOc1ccc(C(C)NC(=O)CN2C(=O)NC3(CCCCC3)C2=O)cc1OCC (stereo not drawn) | inactive | –

Structure (SMILES) | Potency | activity change, negative = inhibition
CC(=O)N(O)CCCCCNC(=O)CCC(=O)N(O)CCCCCNC(=O)CCC(=O)N(O)CCCCCNC(=O)CCC(=O)O | inactive | –
COc1ccccc1NC(=O)CSc1nnc(Cn2nnc(-c3ccccc3)n2)n1-c1ccccc1 | 31.6 µM (active) | –
CC(C)c1cc(C(=O)O)n[nH]1 | inactive | –
CCCCNC(=O)CSc1nnc(-c2ccco2)n1C | inactive | –
CCN(CC)CCNC(=O)Cn1cnc2sc(C)c(S(=O)(=O)N3CCOCC3)c2c1=O | inactive | –
O=C(COC(=O)c1c2c(nc3ccccc13)/C(=C\c1cccs1)CCC2)Nc1ccccc1Cl | 4.47 µM (active) and 2.51 µM (active) | –
CCOC(=O)CCCNC(=O)CN1C(=O)NC(CCc2ccccc2)C1=O (stereo not drawn) | inactive | –
CCCCNC(=O)CSc1nccn1Cc1ccccc1 | inactive | –
N#C/C(=C\c1ccc(-c2cccc([N+](=O)[O-])c2)o1)C(=O)NCCN1CCOCC1 | 14.1 µM (active) | –
CN(C(=O)Cn1nnc(-c2ccc(F)cc2)n1)C1CCS(=O)(=O)C1 (stereo not drawn) | inactive | –
O=C(CCNC(=O)c1ccc(Br)cc1)NCCCc1ccccc1 | inactive | –
Cc1[nH]c(=O)c(C(=O)/C=C/c2ccccc2)c2c1CCCC2 | 14.1 µM (active) | –
Cc1cccc(-c2ncc(CN3CCC(CO)(CCCc4ccccc4)CC3)cn2)c1 | 10 µM (active) | –
COc1cc(C(=O)NCc2ccncc2)cc(Br)c1OCc1ccccc1 | 10 µM (active) | –
COCCNc1nnc(SCC(=O)NNC(=O)c2ccco2)s1 | inactive | –
O=c1[nH]c(CCl)nc2cc(-c3ccc(Cl)cc3)sc12 | 6.31 µM (active) | –
COc1ccc(-n2nc(C(=O)NCC(=O)N3CCN(c4ccccc4OC)CC3)c3ccccc3c2=O)c(OC)c1 | inactive | –
CC(=O)c1ccc(NC(=O)C2CCCN2S(=O)(=O)c2cccs2)cc1 (stereo not drawn) | inactive | –
Cc1ccc(S(=O)(=O)CC(=O)Nc2sc(C)c(C)c2C(N)=O)cc1 | inactive | –
CC(=O)Nc1ccc(NC(=O)C(C)OC(=O)c2ccccc2C(=O)c2ccc(Cl)c([N+](=O)[O-])c2)cc1 (stereo not drawn) | 11.2 µM (active) | –
COc1ccc(-c2nc3cc(C)ccn3c2NC2CCCCC2)cc1SC1CCCCC1 | 3.55 µM (active) | –
O=C(Nc1ccc(OC(F)(F)F)cc1)c1ccc2c(c1)no[n+]2[O-] | 31.6 µM (active) | –
c1ccc2sc(NN=C3CCCC3)nc2c1 | inactive | –
O=C(Nc1ccc2nc3n(c(=O)c2c1)CCCC3)c1ccc(Cl)nc1 | inactive | –
O=C(c1ccncc1)N1CCN(S(=O)(=O)c2cc(C(F)(F)F)cc(C(F)(F)F)c2)CC1 | inactive | –

Structure (SMILES) | Potency | activity change, negative = inhibition
COCCCNC(=O)CC1C[C@H](C(=O)N2CCCCC2)[C@@]2(CCc3ccccc3)c3[nH]c4ccccc4c3CCN2C1=O (stereo partly drawn) | inactive | –
Nc1ccc(Nc2ccccc2)cc1 | inactive | –
C#CCOCCOCCOCCNc1nc(N2CCN(C(=O)Cn3cc(CCO)nn3)CC2)nc(N2CCN(C(=O)[C@H](CCCCN)n3cc(CCCC)nn3)CC2)n1 | – | -0.907% [at 8.37 µM] (inactive)
Cn1nccc1NC(=O)Nc1ccc(OC(F)(F)F)cc1 | inactive | –
COc1cc(OC)cc(C(=O)NCC(=O)OCc2csc(-c3ccccc3)n2)c1 | inactive | –
CCOC(=O)CSc1nnc(CNc2ccc(F)cc2)o1 | inactive | –
CN1CCN(C2Cc3ccc(Cl)cc3Sc3ccc(F)cc32)CC1 (stereo not drawn) | 31.6 µM (active) | –
O=C1C=C(c2cccc(Cl)c2O)C[C@@H](c2ccc(F)cc2)C1 | inactive | –
CCCn1c2ccccc2c2cnn(CC(=O)NCCCN3CCCCC3CC)c(=O)c21 (stereo not drawn) | 11.2 µM (active) | –
COc1ccccc1-c1nnc(-c2ccc(F)cc2)o1 | inactive | –
COC(=O)CC(CC(=O)OC)n1cccc1 | inactive | –
O=C(COC(=O)C1(c2ccc(F)cc2)CCCC1)N1CCNC1=O | inactive | –
O=C(COC(=O)c1cccnc1Cl)Nc1ccc(S(=O)(=O)N2CCOCC2)cc1 | inactive | –
CC(=O)CSc1nc(CCc2ccccc2)c(C#N)c(=O)[nH]1 | inactive | –
CN(CC(=O)Nc1ccc(C(N)=O)cc1)S(=O)(=O)c1ccc2c(c1)OCCO2 | inactive | –
O=C(NC1CCCCCC1)C1CCN(C(=O)c2ccc(Cl)cc2)CC1 | inactive | –
COc1cc2[nH]c(O)c(C=O)c2cc1OC | inactive | –
COc1ccc2nc(Nc3nc4ccc(NC(C)=O)cc4s3)sc2c1 | 12.6 µM (active) | –
O=C1c2ccccc2C2=Nc3ccccc3SC(c3ccccc3F)C12 (stereo not drawn) | 5.01 µM (active) | –
Cc1nc(Cl)cc(N/N=C/c2ccccc2)n1 | inactive | –
CC(=O)N1c2ccc(S(=O)(=O)N3CCCC(C(=O)Nc4ccc(C)cc4C)C3)cc2CC1C (stereo not drawn) | inactive | –
CC1=C(C(N)=O)C(c2ccc(Br)cc2)n2ncnc2N1 (stereo not drawn) | inactive | –
